# Inconclusive results are not listed. Where a call stands in place of a potency, no number is given. A number with no mark means an inactive call. Active and inactive are the calls of the source. Calls come from the whole dose curve; as a rule, active = well fitted inhibition curve with a large enough effect; inconclusive = small, poorly fitted or top-dose-only effect; inactive = no such curve, though single readings can be large or run the other way.
# Target: M-phase phosphoprotein 8 (Homo sapiens) (UniProt Q99549)
# Experiment: qHTS Validation Assay for Inhibitors for MPP8 Chromodomain Interactions with Methylated Histone Tails (AID 488949); note: nearly all actives have a fitted effect of over 55% in size; for activity change, negative = inhibition: top concentration of the series differs between compounds
# Conditions: AlphaScreen MPP8 binding to H3K9me3 peptide; series mostly up to 57.1 µM; activity change, negative = inhibition: at the top concentration
# Text: As our understanding of epigenetics expands, it is becoming clear that players in this field are potential targets for drug development. This area of epigenetic therapy has established applications for the treatment of cancer and neurological diseases. We have been involved in this field for a number of years and have performed high-throughput screens to identify the first small molecule inhibitors of protein methyltransferases. These methyltransferases target multiple substrates, and thus regulate many arms of an epigenetic pathway. The methylation of different substrates often generates docking sites for effector proteins that harbor binding domains (chromo, tudor, PHD, MBT and ANK repeats). It has been proposed that the binding sites generated for different proteins by these post-translational modifcations mediate downstream effects on chromatin. Consistent with this theory, di- and tri-methylation of histone H3K9 facilitates the binding of heterochromatin protein HP1. The HP1 protein harbors a chromodomain that is responsible for the methyl-dependent interaction between HP1 and lysine 9 of histone H3. HP1 was first described in flies as a heterochromatin associated protein that can regulate gene silencing. It harbors a chromodomain that binds H3K9me3. In addition, it harbors a chromoshadow domain that interacts with a large number of proteins that are involved in heterochromatin formation and gene repression. There are three highly related HP1 isoforms. All three variants are associated with pericentric heterochromatin and it is not clear whether they have specific or redundant functions. MPP8 is also involved in the repression of gene in euchromatic regions (unpublished data) and like HP1 its chromodomain binds H3K9me3. MPP8 harbors an ankyrin repeat region that is likely involved in binding and recruiting interacting proteins with transcriptional repressive function, much like the chromoshadow domain of HP1 does. We hypothesize that by inhibiting specific protein-protein interactions we will be able to develop compounds that block a single arm of an epigenetic pathway. The specificity attained by blocking a single protein-protein interaction will be far greater than that attained by blocking the enzyme that regulates one of many interactions. Low-affinity protein-protein interactions (Kd in the single- to double-digit micromolar range) such as those discussed here have been very difficult to assay by traditional techniques such as fluorescence polarization or fluorescence resonance energy transfer. We have developed a sensitive chemiluminescence-based assay (Quinn, et al. 2009), which serves as the starting point for this project. The following is a validation assay to identify lead compounds that can block methyl-dependent protein-protein interactions (specifically MPP8), which can be used as probes to analyze these methyl-driven interactions and perhaps even developed into targeted epigenetic therapies. Assay Provider: Mark T. Bedford, MD Anderson Screening Center PI: Austin, C.P. Screening Center: NIH Chemical Genomics Center [NCGC]
# To each well, 2 uL of MPP8 protein (final 50 nM) and 1 uL biotinylated histone peptide trimethylated at Lys9 [b-H3(1-18)K9me3] (final 50 nM) was added in 1x PBS buffer, pH 7.4, containing 0.01% Tween-20 using a nanoliter dispenser. Formation of a protein-peptide complex proceeded at room temperature for 30 min. A Kalypsys pin-tool was employed to transfer 23 nL of library compound solution in DMSO to each well. Aurintricarboxylic acid (ATA) was used as an intraplate control with a 12-point titration in duplicate. Following a 30 min incubation of the protein-peptide complex with compounds at room temperature, a mixture of 40 ug/mL each streptavidin-coated donor and nickel chelate acceptor AlphaScreen beads (final 10 ug/mL) was added in a 1 uL dispense for a final volume of 4 uL. Plates were incubated protected from the light for 30 min at room temperature. […]
# Potency is the fitted concentration of half-maximal effect.
# M-phase phosphoprotein 8 (Homo sapiens), sequence (Q99549 whole entry, looked up): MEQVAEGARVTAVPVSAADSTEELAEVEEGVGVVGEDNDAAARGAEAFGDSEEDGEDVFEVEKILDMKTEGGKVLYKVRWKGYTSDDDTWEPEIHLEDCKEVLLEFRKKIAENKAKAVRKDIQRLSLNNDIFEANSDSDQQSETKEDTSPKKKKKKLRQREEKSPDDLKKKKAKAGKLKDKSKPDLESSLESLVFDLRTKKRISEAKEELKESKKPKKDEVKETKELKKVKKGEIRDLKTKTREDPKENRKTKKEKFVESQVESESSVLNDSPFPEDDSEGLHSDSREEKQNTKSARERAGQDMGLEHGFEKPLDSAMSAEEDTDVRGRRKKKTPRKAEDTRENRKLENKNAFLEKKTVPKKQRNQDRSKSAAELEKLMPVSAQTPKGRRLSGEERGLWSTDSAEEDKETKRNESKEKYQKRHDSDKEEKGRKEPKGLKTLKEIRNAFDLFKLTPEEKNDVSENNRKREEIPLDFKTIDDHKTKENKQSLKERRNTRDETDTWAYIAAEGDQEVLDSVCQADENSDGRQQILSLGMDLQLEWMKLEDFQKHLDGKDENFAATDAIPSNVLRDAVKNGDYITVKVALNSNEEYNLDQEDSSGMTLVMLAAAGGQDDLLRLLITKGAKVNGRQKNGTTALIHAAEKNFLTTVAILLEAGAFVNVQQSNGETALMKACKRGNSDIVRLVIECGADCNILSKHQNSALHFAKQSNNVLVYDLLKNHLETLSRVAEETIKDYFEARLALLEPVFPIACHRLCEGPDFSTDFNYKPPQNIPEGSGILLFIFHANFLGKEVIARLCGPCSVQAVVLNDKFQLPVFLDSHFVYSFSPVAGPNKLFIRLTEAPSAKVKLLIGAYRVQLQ
SMILES,"activity change, negative = inhibition",Potency
Nc1ncnc2c1ncn2[C@@H]1O[C@H](CO)[C@@H](O)[C@H]1O,-0.258%,–
CNCCCC1c2ccccc2C=Cc2ccccc21,–,inactive
C[C@]12C[C@H](O)[C@H]3[C@@H](CCC4=CC(=O)CC[C@@]43C)[C@@H]1CC[C@@H]2C(=O)CO,-4.6%,–
C[C@](N)(Cc1ccc(O)cc1)C(=O)O,-2.79%,–
CC[C@H]1CN2CCc3cc(OC)c(OC)cc3[C@@H]2C[C@@H]1C[C@H]1NCCc2cc(OC)c(OC)cc21,–,inactive
COc1ccc(Cl)cc1C(=O)NCCc1ccc(S(=O)(=O)NC(=O)NC2CCCCC2)cc1,–,inactive
CN(C)CC[C@@H](c1ccc(Cl)cc1)c1ccccn1,–,inactive
CCCCCCCCCCCCCCCC(=O)NCCO,–,inactive
Cc1cc(N)c2ccccc2[n+]1CCCCCCCCCC[n+]1c(C)cc(N)c2ccccc21,–,50.1 µM (active)
CC(=O)OCC(=O)[C@@]1(O)CC[C@H]2[C@@H]3CCC4=CC(=O)CC[C@]4(C)[C@H]3C(=O)C[C@@]21C,–,inactive
N=c1c[n+](N2CCOCC2)[n-]o1,–,inactive
OCCN1CCN(CCCN2c3ccccc3Sc3ccc(Cl)cc32)CC1,–,28.2 µM (active)
CCN(CC)CCOC(=O)C1(C2CCCCC2)CCCCC1,-5.94%,–
CC1=C(CC(=O)O)c2cc(F)ccc2/C1=C\c1ccc(S(C)(=O)=O)cc1,–,inactive
Nc1cc(=O)[nH]c(N)n1,–,inactive
CNCC(O)c1ccc(O)c(O)c1 (stereo not given),–,inactive
CCN(CC)CCNC(=O)c1cc(Cl)c(N)cc1OC,-3.98%,–
NC(=O)c1ncn([C@@H]2O[C@H](CO)[C@@H](O)[C@H]2O)n1,–,inactive
C#CCN(C)Cc1ccccc1,–,inactive
CSc1ccc2c(c1)C(N1CCN(C)CC1)Cc1ccccc1S2 (stereo not given),–,44.7 µM (active)

SMILES,"activity change, negative = inhibition",Potency
CCCn1cnc2c1c(=O)n(CCCCC(C)=O)c(=O)n2C,–,inactive
C=Cc1c(C)c2cc3[nH]c(cc4nc(cc5nc(cc1[nH]2)C(C)=C5CCC(=O)O)C(CCC(=O)O)=C4C)c(C)c3C=C,37.9%,–
CC(C)(C)[C@]1(O)CCN2C[C@H]3c4ccccc4CCc4cccc(c43)[C@@H]2C1,–,inactive
CC(C)NC[C@H](O)c1ccc(O)c(O)c1,–,inactive
CC(C(O)c1ccc(O)cc1)N1CCC(Cc2ccccc2)CC1 (stereo not given),–,inactive
CN(C)CCCN1c2ccccc2Sc2ccc(Cl)cc21,–,35.5 µM (active)
CCN(CC)C(C)CN1c2ccccc2Sc2ccccc21 (stereo not given),-28.5%,–
C[C@]12CC[C@@H]3c4ccc(O)cc4CC[C@H]3[C@@H]1CCC2=O,–,inactive
NC(N)=NCCC[C@H](N)C(=O)O,–,inactive
CN1CCN(C2Cc3ccccc3Sc3ccc(Cl)cc32)CC1 (stereo not given),-7.46%,–
C[C@H]1O[C@@H](n2cc(F)c(=O)[nH]c2=O)[C@H](O)[C@@H]1O,-2.28% [at 114 µM],–
O=C1N=C(O)CN1/N=C/c1ccc(-c2ccc([N+](=O)[O-])cc2)o1,–,inactive
CC(CN1c2ccccc2Sc2ccccc21)N(C)C (stereo not given),–,39.8 µM (active)
CC1=C(/C=C/C(C)=C/C=C/C(C)=C/C(=O)O)C(C)(C)CCC1,–,inactive
CC(C)(C(=O)O)c1ccc(C(O)CCCN2CCC(C(O)(c3ccccc3)c3ccccc3)CC2)cc1 (stereo not given),–,inactive
CN(C)CCOC(C)(c1ccccc1)c1ccccn1 (stereo not given),–,inactive
CC(C)(C)c1onc(OCP(=O)(O)O)c1CC(N)C(=O)O (stereo not given),–,inactive
CNCCC(Oc1ccc(C(F)(F)F)cc1)c1ccccc1 (stereo not given),–,inactive
CC1=C(CC(=O)O)c2cc(F)ccc2/C1=C\c1ccc(S(C)=O)cc1 (stereo not given),–,inactive
OCc1cc(C(O)CNCCCCCCOCCCCc2ccccc2)ccc1O (stereo not given),–,inactive

# Reference: PubChem BioAssay (NCATS)
